KB-V1 MDR tox: qHTS assay for MDR1-selective chemotherapeutics: Primary screen using the drug-selected MDR subline cells KB-V1; KB-V1 MDR cells viability, CellTiter-Glo, 72 h; Potency, µM (titrated, usually from 46.1 µM), most hits filed as cytotoxic; AID 1347076, 2019; 3.4% of 400,000 active; also: nearly all actives have a fitted effect of over 60% in size
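Drug-selected KB-V1 cells, grown in DMEM lacking phenol red with 10% FBS, receive compound titrations; after three days at 37 degrees C, surviving cell ATP is quantified by CellTiter-Glo luminescence and responses normalized and curve-fitted.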
DT40 TDP1 CPT: qHTS for Inhibitors of human tyrosyl-DNA phosphodiesterase 1 (TDP1): qHTS in cells in presence of CPT; Potency, µM (doses to about 46.2 µM), inactives show at the highest dose activity change, negative = growth inhibition, hits mostly inhibitors; 12% of 420,000 active; chicken DT40 Tdp1-/-;hTDP1 cells + 20 nM CPT, ATP luminescence, 48 h; also: nearly all actives have a fitted effect of over 55% in size
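Cell growth measured by CellTiter-Glo luminescence after a minimum 48 h, 37 C compound exposure with 20 nM CPT in Tdp1-knockout DT40 cells stably expressing hTDP1, seeded 400/well; qHTS titration format.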
KB-3-1 cytotox: qHTS assay for MDR1-selective chemotherapeutics: Primary screen using the parental adenocarcinoma cell KB-3-1; Potency, µM (titrated, usually from 46.1 µM), actives largely listed as cytotoxic; 1.4% of 400,000 active; AID 1347075, 2019; KB-3-1 viability, CellTiter-Glo ATP luminescence, 72 h; also: nearly all actives have a fitted effect of over 60% in size
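Multi-concentration cytotoxicity screen in KB-3-1 cells grown in DMEM lacking phenol red with 10% FBS. After 72 h at 37 °C with compound, ATP-dependent luminescence was recorded.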
TDP1 cell noCPT: qHTS for Inhibitors of human tyrosyl-DNA phosphodiesterase 1 (TDP1): qHTS in cells in absence of CPT. DT40 Tdp1-/- hTDP1 cells, no CPT, ATP luminescence, 48 h. Potency, µM (series often up to 46.2 µM), inactives show at the highest dose activity change, negative = growth inhibition, usual class: inhibitors. 15% of 420,000 active. AID 686978, 2013; also: nearly all actives have a fitted effect of over 55% in size
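A cellular qHTS used chicken DT40 cells lacking endogenous Tdp1 but carrying stably transfected human TDP1. Compounds were applied without camptothecin, and cell growth kinetics were judged by ATP-dependent luminescence after ≥48 hr.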
HT1080 IDH1KD tx: qHTS for induction of synthetic lethality in tumor cells producing 2HG: qHTS for the HT-1080-IDH1KD cell line. HT-1080 IDH1 knockdown viability, ATP luminescence, 48 h. Potency, µM (titrated, usually from 46.1 µM), without a hit: at the top dose activity, negative = toxicity, most hits filed as cytotoxic. 2% of 360,000 active;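 also: 0% = DMSO wells and -100% = cell-free medium wells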
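Assay cells: HT-1080 with IDH1 knockdown, 750 per well, RPMI/5% FBS. Exposure: 48 h at 37 °C following 2 h pre-incubation. Read: CellTiter-Glo luminescence; fitted concentration-response, curve class assigned.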
HT1080-NT tox: qHTS for induction of synthetic lethality in tumor cells producing 2HG: qHTS for the HT-1080-NT fibrosarcoma cell line; HT-1080-NT fibrosarcoma viability, CellTiter-Glo ATP luminescence, 48 h; AID 686970, 2013; Potency, µM (doses to about 46.1 µM), without a hit: at the top dose activity, negative = less viability, usual class: cytotoxic; 1.6% of 360,000 active;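 also: NT is the 2HG producing partner of a matched IDH1 knockdown line; 0% = DMSO-treated cells and -100% = media-only wells without cells; nearly all actives have a fitted effect of over 55% in size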
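Fibrosarcoma NT cells, 750 per well in 5% FBS RPMI, were exposed to compound for 48 hours. Viability: CellTiter-Glo luminescence.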
Numbers without * were called inactive; i = inactive; ? = inconclusive; · = no result given; [ ] = remark or other dose. Compounds with a hit are over-represented: about 19% of the library has one in this group of screens. Calls follow the shape of the dose curve; as a rule, active = well fitted curve in the direction sought with a large enough effect; inconclusive = small, poorly fitted or top-dose-only effect, or another doubt; inactive = no such curve, though single readings can be large; an effect the other way counts as inactive or inconclusive. Unless noted, % is scaled to controls: 0 for no effect and ±100 for the full control effect; potency is read from the fitted curve at half-maximal effect.

SMILES | KB-V1 MDR tox | DT40 TDP1 CPT | KB-3-1 cytotox | TDP1 cell noCPT | HT1080 IDH1KD tx | HT1080-NT tox
Cc1ccc(NC(=O)CCCOc2ccccc2)cc1S(=O)(=O)N1CCOCC1 | i | ? | i | ? | -0.8% | -3.2%
COc1ccc(NS(=O)(=O)c2csc(C(N)=O)c2)cc1 | i | -11.5% | i | -29.8% | 4.9% | 3.8%
NS(=O)(=O)c1ccc(N2N=C(c3ccc(Br)cc3)CC2c2ccc(F)cc2)cc1 (configuration not stated) | ? | ? | ? | ? | 11.6µM* | 6.51µM*
C[C@@H]1CCCCO[C@H](CN(C)C(=O)Nc2ccc(F)cc2)[C@@H](C)CN([C@H](C)CO)C(=O)c2cc(NC(=O)c3ccccc3)ccc2O1 | i | ? | i | ? | -5.1% | -4.2%
Cc1[nH]c2ccccc2c1-c1csc(NC(=O)CN2CCOCC2)n1 | ? | ? | i | ? | -10.8% | 0.6%
NC(=S)N1N=C(c2ccccc2)CC1=O | i | 2.6% | ? | -2.0% | 10.9% | -0.5%
CCCC(=O)N1CCc2cc(OC)c(OC)cc2C1COc1ccc2c(C)cc(=O)oc2c1 (configuration not stated) | i | ? | i | 13µM* | · | ·
Cc1ccc(S(=O)(=O)N(C)C)cc1NC(=O)c1cccnc1Oc1ccccc1 | i | -17.7% | i | ? | 0.2% | 5.8%
CCC/C(O)=C1\C(=O)CC(C)(C)CC1=Nc1cccc([N+](=O)[O-])c1 | i | ? | i | ? | -6.1% | 3.7%
CC(=O)Nc1ccc(/C=C/c2nc(-c3ccccc3O)n[nH]2)cc1 | i | ? | i | 29.1µM* | -7.8% | -17.7%
COc1ccc(C(=O)NC2CCCc3c2cnn3-c2ccc(C)c(C)c2)c(OC)c1OC (configuration not stated) | i | ? | i | ? | -11.5% | -10.1%
O=C(N/N=C1\CCCc2ccccc21)c1ccccc1Cl | i | 2.06µM* | i | -24.6% | -1.5% | 2.1%
O=C(CSc1nc(C2CCCCC2)n(-c2ccccc2)n1)NCC(F)(F)F | 8.2µM* | -7.8% | i | ? | 5.2% | 2.9%
CCCCCCCC(=O)NC(Nc1ccc(S(N)(=O)=O)cc1)C(Cl)(Cl)Cl (configuration not stated) | i | ? | i | 20.6µM* | ? | ?
CCN(CC)S(=O)(=O)c1ccc(N2CCOCC2)c(NC(=O)COc2ccccc2C#N)c1 | i | ? | i | 2.6% | -2.6% | -2.7%
O=C(/C=C/c1ccccc1)NC1CCSC1=O (configuration not stated) | ? | -15.1% | i | -15.1% | ? | 28.4%
COc1ccc(OCCNc2cc(N3CCOCC3)ccc2[N+](=O)[O-])cc1 | ? | ? | i | ? | ? | ?
Cc1ccccc1OC1CCN(C(=O)C2CCC(=O)N(C3CCCC3)C2)CC1 (configuration not stated) | i | ? | i | 14.6µM* | -14.5% | ?
COCCNc1ccc2cc(S(=O)(=O)N3CCCCC3)ccc2n1 | i | -8.3% | i | ? | · | ·
Cc1ccc(C(=O)NCc2ccc3c(c2)CCN3C(=O)c2ccc(C)cc2)cc1 | · | 20.6µM* | · | 18.4µM* | · | ·
OC(Cc1cccc(C=NN2CCOCC2)n1)(C(F)(F)F)C(F)(F)F | i | 5.5% | i | ? | -10.4% | -1.1%
S=C(c1ccc(OCc2ccccc2)cc1)N1CCCC1 | i | 18.4µM* | i | ? | -15.8% | -2.6%
CC1CN(CC(=O)Nc2nc(-c3ccc(Cl)cc3)cs2)CC(C)O1 (configuration not stated) | ? | ? | ? | 23.1µM* | -16.4% | -27.0%
COCC(C)NC(=O)C1CC(c2cccc(Br)c2)=NO1 (configuration not stated) | i | -27.6% | i | -4.7% | -4.5% | -0.1%
O=C(O)c1cc(NC(=O)c2ccc(Cl)c([N+](=O)[O-])c2)cc(C(=O)O)c1 | i | 25.5% | i | -15.5% | 24.4% | 24.5%
SMILES | KB-V1 MDR tox | DT40 TDP1 CPT | KB-3-1 cytotox | TDP1 cell noCPT | HT1080 IDH1KD tx | HT1080-NT tox
CCc1ccc(OCCNC(=O)c2ccccc2SCc2ccc(F)cc2)cc1 | 18.4µM* | ? | i | 25.9µM* | -1.2% | -6.5%
Cc1ccc(S(=O)(=O)c2nc(-c3cccs3)oc2N2CCC(C)CC2)cc1 | ? | 23.1µM* | i | 10.3µM* | · | ·
O=C(OCc1ccccc1Cl)c1ccc(-c2nnn(Cc3ccccc3Cl)n2)cc1 | i | · | i | · | · | ·
Cc1ccccc1OCCC(=O)N(CC(C)C)c1c(N)n(Cc2ccccc2)c(=O)[nH]c1=O | ? | -12.4% | i | -29.9% | 3.7% | 1.1%
COc1ccc(-c2ccc(-c3cc(=O)oc4cc(OC)c(OC)c(OC)c34)cc2)cc1F | i | 18.4µM* | i | 23.1µM* | -0.7% | -0.5%
COc1ccc(C[C@](C)(N)C(=O)O)cc1OC | i | -25.2% | i | 2.31µM* | -4.1% | ?
NC(=O)CCN(C1CCCCC1)S(=O)(=O)c1cccc2nsnc12 | i | 7.3% | i | -2.1% | -0.8% | 2.2%
COc1ccc(C2=NOC(Cn3nc(C(=O)NCC4CC4)cc3-c3ccccc3)C2)cc1 (configuration not stated) | i | 20.6µM* | i | ? | -2.1% | -1.8%
CC(Sc1ccccc1)C(=O)NN=C1CCCCCCC1 (configuration not stated) | i | 13.7% | i | -17.6% | 15.8% | 5.6%
Cc1ccc2c(c1)cc1c(=O)n(CC(=O)NC(C)CCc3ccccc3)nc(C)n12 (configuration not stated) | · | -6.9% | · | -16.1% | · | ·
